Source: PubChem BioAssay AID651567 (National Center for Advancing Translational Sciences (NCATS), 2012)
The whole screen tested about 1,200 compounds, of which about 10 (0.8%) were called active. A call without a number means that no potency is given here. Another 4% or so got no clear call; they are omitted. Calls follow the shape of the dose curve; as a rule, active = well fitted inhibition curve with a large enough effect; inconclusive = small, poorly fitted or top-dose-only effect; inactive = no such curve, though single readings can be large or run the other way. The sample as a whole holds a higher share of actives than the screen did.

Experiment: qHTS Assay to Find Inhibitors of Chronic Active B-Cell Receptor Signaling: Hit Validation in OCI-Ly3 Assay
Details: OCI-Ly3 IkB-luciferase reporter, Chroma-Glo luminescence, 4 h; series mostly up to 46.1 µM
Text: Diffuse large B-cell lymphoma (DLBCL) is the most common category of non-Hodgkin lymphoma, with ~20,000 new cases per year in the United States. DLBCL should be regarded as a collection of different neoplasms. Microarray gene expression analysis has defined two principal types of DLBCL, named for their similarity to normal B cell stages or activation states: a germinal center B-cell (GCB) type, and an activated B-cell (ABC) type. In ABC-DLBCL, a constitutive high-level activity of the NF-kappaB family of transcription factors has been observed (1) and NF-kappaB target genes are more highly expressed in ABC primary tumors than in GCB tumors. Functional studies have shown a constitutive high-level activity of the IkappaB (inhibitor of kappa-B) kinase (IKK) complex. […] Further analysis of DLBCL primary tumors for NF-kappaB target gene expression imply that although CARD11 is required for constitutive IKK activity in all ABC-DLBCL lines, mutations in CARD11 may be the root cause of IKK activation only in lines or tumors with such mutations. In other words, CARD11 mutations may explain NF-kappaB activation in only 10% of ABC-DLBCL cases. […] This process has been termed 'chronic active BCR signaling' (CABS). The goal of this screen is to find small-molecule inhibitors of the CABS pathway found in ABC-DLBCL lines using a cell-based assay that measures IkappaBalpa stability, which has already been extensively validated in the OCI-Ly3 line (PubChem AID:445; REF: 4). […] Hits from the primary screen were tested in this selectivity secondary assay. NIH Molecular Libraries Probe Production Network [MLPCN] NIH Chemical Genomics Center [NCGC] MLPCN Grant: R03 DA031086 PI Name: Dr. R. Eric Davis
Cells were seeded in 1536-well plates at 5000 cells/3ul in IMDM medium containing 0.5% FBS, w/o phenol red, L-glutamine, 25 mM HEPES, 3 mg/ml sodium bicarbonate. After centrifugation for 1 min. at 1000 rpm, 23 nl of compounds or DMSO were delivered to each well using a pin tool. Then 1ul 80ng/ml doxycycline was dispensed into white solid 1536-well plates and the plates were incubated at 37C/5% C02 in a cell incubator for 4 hrs. Then 4 ul Chroma-Glo luminescent substrate mix (Promega) was added to each well. The plate was incubated at R.T. for 10-15 min. The plates were measured on a ViewLux plate reader for green luminescence (540/20 nm filter) and red luminescence (618/8 nm filter). The green and red luminescent signals were corrected for red and green luminescence filter overlap using previously determined filter calibration constants (determined using the procedure outlined in the Promega Technical Manual). The %Activity was determined from the ratio of corrected green/red luminescent values. Green luminescent and ratio %Activity was determined by normalizing to the difference in signal between basal cells (0% Activity) and cells incubated with 10 uM of the proteasome inhibitor MG-132 (100% Activity). Red luminescent %Activity was normalized to the difference between red luminesence in basal cells (0%Activity) and zero luminescence (-100% Activity). Concentration-response curves were fitted to the signals arising from the green luminescence (I-kappa-B-alpha-luciferase fusion; IkB-luc) and the red luminescence (unfused luciferase; luc) as well as the calculated ratio. The concentration-effect curves were then classified based on curve quality (r2), response magnitude and degree of measured activity. Compounds were then categorized based on their concentration-response curves for all three datasets (Ikb-luc, luc and ratio).
Potency is read from the fitted curve at half-maximal effect.

| SMILES | Potency |
| --- | --- |
| COc1ccccc1-c1cc(C(=O)NCCc2ccccc2)no1 | inactive |
| CNC(=O)c1cccc(NC(=O)C(C)c2ccc3cc(OC)ccc3c2)c1 (stereo not given) | inactive |
| COc1cccc(C2NC(=S)NC(C)=C2C(=O)c2ccccc2)c1OC (stereo not given) | inactive |
| Cc1noc(C)c1COc1ccc(CC(=O)NCc2ccccc2)cc1 | inactive |
| CC1C(=O)N2CCCc3cc(NC(=O)c4ccccc4Br)cc1c32 (stereo not given) | inactive |
| COc1cc(S(=O)(=O)N2CCCCC2)ccc1NC(=O)/C=C/c1ccccc1 | inactive |
| CCN1C(=O)C(O)(C2COC(C)(C)CC2=O)c2cc(Br)ccc21 (stereo not given) | inactive |
| Fc1cccc2sc(Nc3nnc(-c4ccccc4)o3)nc12 | inactive |
| COc1ccc(-c2noc(CSc3nc(N)c(-c4ccccc4)c(=O)[nH]3)n2)cc1OC | inactive |
| CCOc1ccc(C(=O)c2cc([N+](=O)[O-])ccc2N2CCOCC2)cc1 | inactive |
| COc1ccc(C(C)=O)cc1COC(=O)c1ccc(N)c([N+](=O)[O-])c1 | inactive |
| COc1cc2c(cc1OC)C(c1ccc(OC)c(OC)c1OC)CC(=O)N2 (stereo not given) | inactive |
| CCc1nc2ccccc2c(C(=O)OCc2nc3ccccc3c(=O)[nH]2)c1C | inactive |
| COc1cc(/C=C/c2ccc3cccc(O)c3n2)c(Br)cc1O | inactive |
| COc1cccc(CSc2nc3ccccc3cc2C=O)c1 | inactive |
| CCOC(=O)C1CCN(S(=O)(=O)c2c(Cl)ccc3nonc23)CC1 | inactive |
| COc1ccc(OC)c(C2CC(=O)c3c([nH]c(C(=O)OC(C)C)c3C)C2)c1 (stereo not given) | inactive |
| Cc1ccc(Nc2nc(-c3c(C)nc4ccccn34)cs2)cc1 | inactive |
| COc1c(Br)cc(Br)cc1/C=N/NC(=O)c1cccnc1 | inactive |
| CCOCCOC(=O)c1[nH]c2c(c1C)C(=O)CC(c1ccccc1)C2 (stereo not given) | inactive |
| Cc1ccc(O)c(N=Nc2nccs2)c1 | 16.4 µM (active) |
| C[C@]12C=CC(=O)C=C1CC[C@@H]1[C@@H]2[C@@H](O)C[C@@]2(C)[C@H]1CC[C@]2(O)C(=O)COC(=O)CCC(=O)O | inactive |

| SMILES | Potency |
| --- | --- |
| CCOC(=S)SCC(=O)Nc1nc(-c2ccc(Br)cc2)cs1 | inactive |
| S=c1nc2ccccc2c2nc(-c3ccccc3)[nH]n12 | inactive |
| COc1ccc(C2=Nn3c(nnc3-c3ccccc3OC)SC2)cc1OC | inactive |
| CCCCC[C@H](O)/C=C/[C@@H]1[C@@H](C/C=C\CCCC(=O)O)[C@H]2CO[C@@H]1C2 | inactive |
| CCCN1C(=O)C(=O)c2cc(Cl)ccc21 | inactive |
| S=c1nc2ccccc2c2nc(-c3ccccc3Br)[nH]n12 | inactive |
| C=CCn1c(SCC(=O)NCCO)nc2sc(C)c(C)c2c1=O | inactive |
| Nc1nc(SCc2nc(-c3ccccc3)no2)[nH]c(=O)c1-c1ccccc1 | inactive |
| COc1ccccc1NC(=O)N1CCC(c2nc3cc(C)c(C)cc3[nH]2)CC1 | inactive |
| Oc1[nH]c2c(Cl)cc(Cl)cc2c1N=NC(=S)NCC1CCCO1 (stereo not given) | inactive |
| COc1ccc(C(=O)/C=C/c2ccc(O)cc2)c2c1CC(O)C(C)(C)O2 (stereo not given) | inactive |
| Cc1ccc(/C=C/C(=O)c2nc3ccccc3[nH]2)cc1 | inactive |
| CCc1ccccc1NC(=S)N=Nc1c(O)n(C)c2ccc(S(=O)(=O)N3CCOCC3)cc12 | inactive |
| Cc1c(CCC(=O)N[C@@H](CCCNC(N)=O)C(=O)O)c(=O)oc2cc3oc4c(c3cc12)CCCC4 | inactive |
| Cc1ccc(OC/C(=N\O)C(C)(C)C)c([N+](=O)[O-])c1 | inactive |
| CC1=CC(C)(C)N(S(=O)(=O)c2ccc(C)cc2)c2ccccc21 | inactive |
| COc1ccc2[nH]c3c(c2c1)CCN1C(=O)C(CC(=O)NCC24CC5CC(CC(C5)C2)C4)C[C@H](C(=O)N2CCCCC2)[C@@]31C (stereo not given in full) | inactive |
| COc1cc2c(cc1OC)C(c1cc3cc(OC)c(OC)cc3[nH]c1=O)N(C(=O)C1CC1)CC2 (stereo not given) | inactive |
| CCOc1cc(/C=C(/C#N)C(=O)Nc2ccc(O)cc2)cc(Br)c1O | inactive |
| COc1ccc(C(=O)c2ccc(N(C)C)cc2)c2ccccc12 | inactive |
| CCOC(=O)c1c(C)oc2c1cc(NS(=O)(=O)c1ccc(C(=O)O)cc1)c1ccccc12 | inactive |
| O=C(N/N=C/c1ccc(O)cc1)c1[nH]c2ccc(Br)cc2c1-c1ccccc1 | inactive |

| SMILES | Potency |
| --- | --- |
| O=C(/C=C/c1ccccc1)c1ccc(NC2=NCCCS2)cc1 | inactive |
| Cc1cc(C)c2nc3sc(C(=O)N4CCOCC4)c(N)c3cc2c1 | inactive |
| Cc1cc(Cl)n2c(nc3cc(F)c(F)cc32)c1C#N | inactive |
| COc1ccc(C)cc1Nc1cc(C)nc2ncnn12 | inactive |
| CCCCC[C@H](O)/C=C/C1=C(CCCCCCC(=O)O)C(=O)CC1 | inactive |
| Cc1ccccc1Nc1c(N)c(=O)oc2ccccc12 | inactive |
| CCOc1ccc(Nc2cc(C)nc(-n3nc(C)cc3C)n2)cc1 | inactive |
| Cc1nn(-c2ccccc2)c(C)c1/C=N/NC(=O)c1cc(-c2cccs2)[nH]n1 | 18.4 µM (active) |
| COc1cc(/C=C/c2ccc3cccc(O)c3n2)cc(Br)c1OC | 10.3 µM (active) |
| COc1ccc2c(c1)c(/C=N/Nc1nc3ccccc3[nH]1)c(C)n2C | inactive |
| Cc1cccc(NS(=O)(=O)c2ccc(-c3cnc(C4CC4)o3)cc2)c1C | inactive |
| COC(=O)c1ccc(C)c(NS(=O)(=O)c2ccc3c(c2)OCCO3)c1 | inactive |
| CCn1c(O)c(N=NC(=S)NCC2CCCO2)c2ccccc21 (stereo not given) | 20.6 µM (active) |
| COc1ccccc1C(=O)Nc1ccccc1SC(=O)c1ccccc1OC | inactive |
| CCOc1ccc(C(=O)NC(=S)Nc2cccc(S(=O)(=O)NC3=NCCC3)c2)cc1 | inactive |
| Cc1ccc(NC(=S)NNC(=S)Nc2ccc(C)cc2C)cc1 | inactive |
| CCOC(=O)c1ccc(NC(=O)Nc2ccon2)cc1 | inactive |
| Cc1nc(NC(=S)Nc2ccccc2)sc1C | inactive |
| COC(=O)[C@@H]1[C@@H](C#N)C2(c3ccccc3-c3ccccc32)N(c2ccc(Cl)cc2)N1C#N | inactive |
| CCOc1cc(CNc2ccc3c(c2)OCCO3)cc(Br)c1OCC | inactive |
| COC(=O)c1cc(C(=O)N2CCN(c3cccc(Cl)c3)CC2)cc([N+](=O)[O-])c1 | inactive |
